Drawing on PubChem BioAssay (EPA / NIEHS), this text covers outcome for 40 molecules.

SMILES strings stand for the structures. The source made the active and inactive calls. The calls were made as follows: active = hit-call score of the fitted dose curve at least 0.9, where 1 is the maximum; inactive = score below 0.9.

For the test, the target named is Signal transducer and activator of transcription 3 (Homo sapiens) (UniProt P40763). In words: ATG_STAT3_CIS: Attagene CIS-FACTORIAL HepG2 Assay for human Signal Transducer and Activator of Transcription 3 (STAT3) (AID 2282963). To be noted: HepG2, Attagene cis-factorial STAT3 reporter transcription; actives raise or lower the signal. The method, then: ATG_CIS is a cell-based, multiplexed-readout assay that uses HepG2, a human liver cell line, with measurements taken at 24 hours after chemical dosing in a 24-well plate.ATG_STAT3_CIS is one of 52 assay component(s) measured or calculated from the ATG_CIS assay. It is designed to make measurements of mRNA induction, a form of inducible reporter, as detected with fluorescence intensity signals by Reverse transcription polymerase chain reaction (RT-PCR) and Capillary electrophoresis technology.Data from the assay component ATG_STAT3_CIS was analyzed into 1 assay endpoint. This assay endpoint, ATG_STAT3_CIS, was analyzed with bidirectional fitting relative to DMSO as the negative control and baseline of activity. Using a type of inducible reporter, measures of mRNA for gain or loss-of-signal activity can be used to understand the reporter gene at the transcription factor-level as they relate to the gene STAT3. Furthermore, this assay endpoint can be referred to as a primary readout, because this assay has produced multiple assay endpoints where this one serves a reporter gene function. To generalize the intended target to other relatable targets, this assay endpoint is annotated to the dna binding intended target family, where the subfamily is stat protein.
Sequence of Signal transducer and activator of transcription 3 (Homo sapiens) (P40763 whole entry, looked up): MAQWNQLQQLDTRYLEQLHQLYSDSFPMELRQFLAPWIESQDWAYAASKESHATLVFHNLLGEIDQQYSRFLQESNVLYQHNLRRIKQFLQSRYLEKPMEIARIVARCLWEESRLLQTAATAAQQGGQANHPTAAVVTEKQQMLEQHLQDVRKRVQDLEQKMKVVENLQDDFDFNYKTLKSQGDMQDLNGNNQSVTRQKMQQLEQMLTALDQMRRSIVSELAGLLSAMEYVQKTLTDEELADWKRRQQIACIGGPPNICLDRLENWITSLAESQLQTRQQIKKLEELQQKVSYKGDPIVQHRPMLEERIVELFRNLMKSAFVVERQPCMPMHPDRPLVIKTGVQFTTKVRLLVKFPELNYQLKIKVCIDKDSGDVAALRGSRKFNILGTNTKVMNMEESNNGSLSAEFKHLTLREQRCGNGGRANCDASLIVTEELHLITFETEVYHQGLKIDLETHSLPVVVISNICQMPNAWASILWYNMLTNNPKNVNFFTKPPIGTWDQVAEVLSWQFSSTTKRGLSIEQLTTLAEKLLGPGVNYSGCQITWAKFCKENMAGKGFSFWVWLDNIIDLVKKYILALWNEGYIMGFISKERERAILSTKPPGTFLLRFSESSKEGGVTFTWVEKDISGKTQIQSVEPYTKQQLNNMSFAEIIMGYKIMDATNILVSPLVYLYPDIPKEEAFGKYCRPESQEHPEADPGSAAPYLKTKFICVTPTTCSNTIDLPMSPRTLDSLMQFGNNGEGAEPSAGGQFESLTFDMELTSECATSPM
Human liver HepG2 cells are transiently transfected with multiple reporter transcription units (MRTUs) in 6-well plates using FuGene 6 reagent (Roche; 3 ml FuGene/1 mg DNA). The MRTU constructs are regulated by a cis-regulating element (promoter). […] A major difference between the CIS and TRANS system is that in CIS activities of endogenous TFs are measured, whereas the TRANS assay evaluates changes in activities of exogenous, chimeric NR-Gal4 proteins. […] At the end of 24 hour incubation, total RNA was isolated using TriZol reagent (Invitrogen). The isolated RNA is then reverse-transcribed using oligo(dT) primer and Mo-MLV reverse transcriptase (Invitrogen) with DNAse I (Ambion) treatment for 30 min. The one-tenth of the produced cDNA was amplified by PCR using Taq DNA polymerase (Invitrogen) and two reporter sequence-specific primers. The PCR products were fluorescently labeled by primer extension with 6-arboxyfluorescein (6-FAM) 5'-labeled reporter sequence-specific primer (2 min at 95 C, 20 s at 68 C and 10 min at 72 C) and these products were digested with 5U of HpaI (New England Biolabs) for 2h at 37 C. The fragments were purified using Qiaquick PCR columns (Qiagen), analyzed on an ABI 3130xL genetic analyzer (Applied Biosystems) with peak positions identified by using a set of X-rhodamine (ROX)-labeled MapMarker1000 molecular weight standards (BioVentures). The raw capillary electrophoresis data was processed using Attagraph software (Attagene).
As for `[Cl-].[Cl-].[Hg+2]`, the outcome was inactive.
In the case of `OCCOCCO` it was “inactive”; in that of `O=C(O)C1C2CCC(O2)C1C(=O)O` (stereo not given), “inactive”; in that of `OCCCl`, “inactive”.
For `Nc1ccc([N+](=O)[O-])cc1`, the molecule was called inactive.
With `C[N+](C)(C)CC1CO1` (stereo not given), the outcome was inactive.
As for `Brc1ccc(Oc2ccccc2)cc1`, the molecule was classed as inactive.
Consider `O=[N+]([O-])c1ccc(Oc2ccc(Cl)cc2Cl)cc1`, for which the molecule was classed as inactive.
In the case of `CN(C)c1ccc(C(=O)c2ccc(N(C)C)cc2)cc1` it was “inactive”; in that of `N#CC(Br)Br`, “inactive”.
Consider `COC(=O)Nc1nc2ccccc2[nH]1`, for which the molecule was classed as inactive.
In the case of `CCCCOC(=O)c1ccccc1C(=O)OCc1ccccc1` it was “inactive”; in that of `[O-][Cl+]O`, “inactive”; in that of `CCOC(=O)[C@]1(c2ccccc2)Oc2ccccc2[C@@H]1N`, “inactive”.
In the case of `c1ccc2c(c1)-c1cccc3cccc-2c13`, the molecule was called inactive.
In the case of `CCCSC(=O)N(CCC)CCC` it was “inactive”.
On to `N#CC(Br)(Br)C(N)=O`, for which the call was inactive.
For the molecule `CC(C)COC(=O)c1ccccc1C(=O)OCC(C)C`, the molecule was called inactive.
In the case of `c1ccc(C2CO2)cc1` (stereo not given) it was “inactive”; in that of `Oc1ccccc1Cl`, “inactive”.
The same measure for `OCCCBr`: “inactive”.
In the case of `c1ccc2c(c1)oc1ccccc12` it was “inactive”.
As for `CCN(CC)CCO`, the result was inactive.
On to `Nc1ccc(N=Nc2ccccc2)cc1`, for which the result was inactive.
`Clc1ccc(Cl)c(Cl)c1`: the molecule was classed as inactive.
In the case of `Nc1ccc(Cc2ccc(N)cc2)cc1` it was “inactive”; in that of `O=Cc1ccco1`, “inactive”.
In the case of `CC(O)CCO` (stereo not given) it was “inactive”; in that of `CCOc1cccc(C2(N3CCN(c4ccccc4)CC3)CCC(C)CC2)c1` (stereo not given), “inactive”.
The same measure for `CN(C)c1ccccc1`: “inactive”; for `CN(C)[C@@H]1C(=O)C(C(N)=O)=C(O)[C@@]2(O)C(=O)C3=C(O)c4c(O)cccc4[C@@](C)(O)[C@H]3C[C@@H]12`: “inactive”.
Regarding `O=C(N[C@H](c1ccccc1)[C@@H]1CN2CCC1CC2)c1c(Cl)ccc(C(F)(F)F)c1Cl`, the call was inactive.
`CCCCCCCCOC(=O)c1ccc(C(=O)OCCCCCCCC)c(C(=O)OCCCCCCCC)c1`: the molecule was classed as inactive.
As for `Clc1ccc(C(c2ccc(Cl)cc2)C(Cl)(Cl)Cl)cc1`, the outcome was inactive.
`Cn1cc(-c2ccccc2)c(=O)c(-c2cccc(C(F)(F)F)c2)c1`: the molecule was classed as inactive.
On to `COC(=O)c1ccccc1N`, for which the result was inactive.
In the case of `Clc1ccc(C(c2ccc(Cl)cc2)C(Cl)Cl)cc1` it was “inactive”; in that of `O=[N+]([O-])C(Br)(CO)CO`, “inactive”; in that of `Cc1ccc(N=C=O)cc1N=C=O`, “inactive”.
In the case of `CO[C@@H]1[C@H](OC(=O)NC(=O)CCl)CC[C@]2(CO2)[C@H]1[C@@]1(C)O[C@@H]1CC=C(C)C`, the molecule was classed as inactive.
